This passage reports inhibition results from ChEMBL document CHEMBL3433997, “St. Jude Leishmania screening dataset” (2016).

Format in all cases: functional
Assay [1] addresses Solute carrier family 2, facilitated glucose transporter member 1 (Homo sapiens) (UniProt P11166). The assay can be described thus: ST_JUDE_LEISH: Cytotoxicity at 2uM final concentration against transgenic Leishmania Mexicana promastigotes LmGLUT1 that are glucose transport deficient and complemented with the human glucose transporter GLUT1. Activity is measured by DNA content using SYBR green in vitro.

The target in assay [2] is Hexose transporter 1 (Plasmodium falciparum) (UniProt O97467). In words: ST_JUDE_LEISH: Cytotoxicity at 2uM final concentration against transgenic Leishmania Mexicana promastigotes LmPfHT that are glucose transport deficient and complemented with the Plasmodium falciparum hexose transporter. Activity is measured by DNA content using SYBR green in vitro.
Assay [3] deals with Glucose transporter (Leishmania mexicana) (UniProt O61059). The assay can be described thus: ST_JUDE_LEISH: Cytotoxicity at 2uM final concentration against transgenic Leishmania Mexicana promastigotes LmGT2 that are glucose transport deficient and complemented with the L. Mexicana glucose transporter 2. Activity is measured by DNA content using SYBR green in vitro.

Chain of Solute carrier family 2, facilitated glucose transporter member 1 (Homo sapiens) (P11166 whole entry): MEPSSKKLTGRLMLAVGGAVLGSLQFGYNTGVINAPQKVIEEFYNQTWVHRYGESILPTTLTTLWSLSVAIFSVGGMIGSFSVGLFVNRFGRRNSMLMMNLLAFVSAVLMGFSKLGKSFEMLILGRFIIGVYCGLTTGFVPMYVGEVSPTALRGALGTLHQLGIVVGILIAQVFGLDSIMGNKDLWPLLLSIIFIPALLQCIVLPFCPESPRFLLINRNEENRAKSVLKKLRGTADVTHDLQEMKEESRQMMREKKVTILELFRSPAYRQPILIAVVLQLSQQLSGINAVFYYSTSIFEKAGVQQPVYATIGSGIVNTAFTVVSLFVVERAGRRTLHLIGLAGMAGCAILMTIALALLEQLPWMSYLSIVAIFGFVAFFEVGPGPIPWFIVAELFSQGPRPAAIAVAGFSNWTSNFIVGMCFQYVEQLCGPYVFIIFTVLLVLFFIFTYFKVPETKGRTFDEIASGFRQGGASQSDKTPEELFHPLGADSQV

Usually inhibition stands for the change of the read-out against control, counted positive when it falls. Regarding `COc1ccc(CN(C)Cc2cc(C(C)C)c(C)cc2O)cc1F`, the inhibition is 2.07% in assay [1], 1.85% in assay [2] and -2.13% in assay [3].

On to `CCN(CCCN1CCCCC1)c1cc(C)nc(Nc2cc(F)cc(F)c2)n1`, for which the inhibition in assay [1] was 5.16%; in assay [2], 4.98%; in assay [3], 4.62%.

For the compound `COc1ccc(CN2CCC(CN3CC4(OC3=O)c3ccccc3-c3ccccc34)C2)c(O)c1` (centres undefined), the inhibition in assay [1] was 10.8%; in assay [2] it was 9.02%; in assay [3], 11%.
